SMILES strings stand for the structures. Where a structure was tested more than once in an assay, its records may differ in their call. Activity calls are given as the source filed them. Rule for the calls: active = hit-call score of the fitted dose curve at least 0.9, where 1 is the maximum; inactive = score below 0.9.

The results in this text go back to PubChem BioAssay (EPA / NIEHS).

Read-out in one experiment: CD40, CD40 (gene 958)
Put plainly: BSK_SAg_CD40: BioMAP Diversity Plus: SAg Assay for CD40 Biomarker Activity (AID 2283088). To be noted: primary human HUVEC with PBMC; actives raise or lower the signal. Put shortly: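 HUVEC plus PBMC co-culture, superantigen-activated, with CD40 read by ELISA 24 h after dosing. Curves fitted in both directions against DMSO. Overt cytotoxicity checked by parallel SRB total-protein staining.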

Experiment [1] in a line: ATG_Ets_CIS: Attagene CIS-FACTORIAL HepG2 Assay for human Erythroblast Transformation Specific (ETS) (AID 2282941). The following applies: HepG2 ETS cis-reporter transcription, actives raise or lower the signal. Put shortly: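 Endogenous transcription factor activity read as reporter mRNA via RT-PCR and capillary electrophoresis, with gain or loss fitted bidirectionally against DMSO. Human HepG2 liver cells, transiently transfected CIS reporter constructs, 24 h exposure.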

Experiment [2] in a line: ATG_FoxO_CIS: Attagene CIS-FACTORIAL HepG2 Assay for human Forkhead box O (FoxO) (AID 2282943). To be noted: HepG2 Attagene cis-reporter, FoxO element, mRNA; actives raise or lower the signal. Put shortly:
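Read-out: fluorescence of 6-FAM-labelled reporter cDNA fragments resolved by capillary electrophoresis. Transiently transfected HepG2 cells were dosed for 24 h; activity fitted in both directions relative to DMSO controls.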

Experiment [3] can be described thus: ATG_GATA_CIS: Attagene CIS-FACTORIAL HepG2 Assay for human GATA Binding Protein (AID 2282944). To be noted: HepG2 GATA cis-element reporter, Attagene multiplex mRNA; actives raise or lower the signal. Put shortly:
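Transfected cis-reporter HepG2 cells were treated with chemicals for 24 hours. Total RNA was then converted to cDNA, amplified with reporter-specific primers and analysed by fluorescent capillary electrophoresis, using DMSO-treated wells as baseline.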

Experiment [4] can be described thus: ATG_GLI_CIS: Attagene CIS-FACTORIAL HepG2 Assay for human Zinc Finger Protein GLI1 (AID 2282945). To be noted: HepG2, Attagene cis-factorial reporter mRNA, GLI element; actives raise or lower the signal. Put shortly: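 Transiently transfected HepG2 cells report endogenous transcription factor activity via cis-element-driven reporter units. After 24 h compound exposure, reporter mRNA was measured by RT-PCR with capillary electrophoresis; bidirectional fitting against DMSO baseline.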

A short description of experiment [5]: ATG_ISRE_CIS: Attagene CIS-FACTORIAL HepG2 Assay for human Interferon Regulatory Factor 1 (IRF1) binding to an Interferon-Stimulated Response Element (ISRE) (AID 2282948). To be noted: HepG2 ISRE cis-reporter (Attagene), mRNA transcription readout; actives raise or lower the signal. Put shortly: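 Endogenous transcription factor activity read as reporter transcript abundance via RT-PCR and capillary electrophoresis. HepG2 cells transiently transfected, 24 h chemical exposure. Gain or loss fitted against DMSO baseline.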

Experiment [6] can be described thus: ATG_M_32_CIS: Attagene CIS-FACTORIAL HepG2 Assay for M32 Transcription Factor (Internal Marker) (AID 2282949).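 Note: background control marker of the multiplexed CIS panel rather than a real target.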 The following applies: HepG2 Attagene cis-factorial M32 reporter, mRNA; actives raise or lower the signal. Put shortly: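 HepG2 human liver cells transiently transfected with cis-promoter-driven multiple reporter transcription units, dosed 24 h. Reporter mRNA quantified by RT-PCR, FAM-labelled primer extension, HpaI digest and capillary electrophoresis; bidirectional fit versus DMSO baseline.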

Experiment [7] is described as follows: ATG_M_06_CIS: Attagene CIS-FACTORIAL HepG2 Assay for M06 Transcription Factor (Internal Marker) (AID 2282950). To be noted: HepG2 Attagene CIS-FACTORIAL M06 internal marker reporter; actives raise or lower the signal. Put shortly: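 Cells (HepG2, transiently carrying cis-driven reporter units) receive chemical for 24 h before RNA isolation. Reporter cDNA is PCR-amplified, FAM-labelled by primer extension, HpaI-digested and sized on a capillary analyser.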

Experiment [8] deals with Paired box protein Pax-6 (Homo sapiens) (UniProt P26367). Put plainly: ATG_Pax6_CIS: Attagene CIS-FACTORIAL HepG2 Assay for human Paired Box 6 (PAX6) (AID 2282956). The following applies: HepG2 CIS-FACTORIAL PAX6 reporter transcription, RNA readout; actives raise or lower the signal. Put shortly: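 Read-out is reporter transcript level, measured by RT-PCR with fluorescent primer extension and capillary electrophoresis after 24 h dosing of transfected HepG2 cells. Activity in either direction fitted relative to DMSO control.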

Experiment [9] is described as follows: ATG_PXRE_CIS: Attagene CIS-FACTORIAL HepG2 Assay for human Pregnane X Receptor Element (PXRE) (AID 2282957). To be noted: HepG2 Attagene CIS-FACTORIAL PXRE reporter, mRNA; actives raise or lower the signal. Put shortly:
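After a 24 h chemical incubation, total RNA from transfected HepG2 cells was reverse-transcribed and reporter cDNA amplified, FAM-labeled, HpaI-digested and sized by capillary electrophoresis. DMSO served as baseline for bidirectional curve fitting.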

Experiment [10] can be described thus: ATG_Sox_CIS: Attagene CIS-FACTORIAL HepG2 Assay for human SRY-box transcription factor (SOX) (AID 2282960). To be noted: HepG2 Attagene cis-factorial SOX reporter, mRNA; actives raise or lower the signal. Put shortly:
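Transient MRTU transfection of HepG2; 24 h compound incubation; TriZol RNA, oligo(dT) RT, PCR, 6-FAM primer extension, HpaI cut, CE. Bidirectional fit, DMSO = baseline.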

For experiment [11], the target named is Transcription factor Sp1 (Homo sapiens) (UniProt P08047). Put plainly: ATG_Sp1_CIS: Attagene CIS-FACTORIAL HepG2 Assay for human Specificity Protein 1 (Sp1) (AID 2282961). To be noted: HepG2 Sp1 cis-reporter transcription, actives raise or lower the signal. Put shortly:
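Endogenous Sp1 activity was gauged in human liver HepG2 cells bearing transfected reporter units under a cis-regulating promoter. After 24 h dosing, reporter mRNA was quantified by RT-PCR with capillary electrophoresis, and activity fitted bidirectionally versus DMSO.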

Experiment [12] can be described thus: ATG_SREBP_CIS: Attagene CIS-FACTORIAL HepG2 Assay for human Sterol Regulatory Element Binding (SREBP) (AID 2282962). To be noted: HepG2 Attagene cis-factorial SREBP reporter, mRNA; actives raise or lower the signal. Put shortly: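 Endogenous SREBP activity read as cis-element-driven reporter transcript in transiently transfected HepG2, 24 h post-dosing; quantified via RT-PCR plus capillary electrophoresis of fluorescent fragments. Gain or loss of signal fitted relative to DMSO baseline.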

The target in experiment [13] is Signal transducer and activator of transcription 3 (Homo sapiens) (UniProt P40763). Nature of the experiment: ATG_STAT3_CIS: Attagene CIS-FACTORIAL HepG2 Assay for human Signal Transducer and Activator of Transcription 3 (STAT3) (AID 2282963). The following applies: HepG2, Attagene cis-factorial STAT3 reporter transcription; actives raise or lower the signal. Put shortly:
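Fluorescence intensity of 6-FAM-labelled reporter fragments, separated by capillary electrophoresis after RT-PCR, gave the signal. Cells were HepG2 transfected with cis-element reporter units and treated 24 h; fitting was bidirectional relative to DMSO.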

Experiment [14] in a line: ATG_TA_CIS: Attagene CIS-FACTORIAL HepG2 Assay for human TA Basal Promoter (AID 2282964). The following applies: HepG2 Attagene CIS-factorial TA basal promoter reporter; actives raise or lower the signal. Put shortly:
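Background internal-marker endpoint from a 52-component HepG2 cis-reporter panel. Cells treated 24 h; reporter transcripts quantified via RT-PCR and CE fluorescence against DMSO baseline.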

Experiment [15] can be described thus: ATG_TCF_b_cat_CIS: Attagene CIS-FACTORIAL HepG2 Assay for human T-Cell-Factor with beta-catenin (TCF/b-cat) (AID 2282965). To be noted: HepG2 TCF/beta-catenin cis-reporter transcription, actives raise or lower the signal. Put shortly:
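HepG2, transient MRTU transfection, cis-element-driven reporters (endogenous TFs). 24 h compound exposure. Readout: reporter mRNA by RT-PCR + 6-FAM primer extension, HpaI digest, capillary electrophoresis. Gain/loss fit vs DMSO baseline.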

Experiment [16] can be described thus: ATG_TAL_CIS: Attagene CIS-FACTORIAL HepG2 Assay for human TAL Basal Promoter (AID 2282966).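 Note: background control endpoint measuring basal TAL promoter reporter mRNA not a specific factor.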 The following applies: HepG2 Attagene cis-factorial TAL promoter reporter; actives raise or lower the signal. Put shortly:
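Basal-promoter background-control endpoint from a multiplexed HepG2 reporter panel. Cells were exposed 24 h, then reporter mRNA was read by RT-PCR/CE fluorescence and fitted in both directions relative to DMSO.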

For experiment [17], the target named is Transcriptional activator Myb (Homo sapiens) (UniProt P10242). Put plainly: ATG_Myb_CIS: Attagene CIS-FACTORIAL HepG2 Assay for human Myeloblastosis (Myb) Proto-Oncogene Transcription Factor (AID 2282986). The following applies: HepG2 Attagene CIS-FACTORIAL Myb reporter transcription; actives raise or lower the signal. Put shortly:
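Steps: transfect HepG2 with cis-regulated reporter units; dose with chemical for 24 h; isolate RNA, reverse-transcribe, PCR-amplify and FAM-label reporter sequences; digest with HpaI; resolve by capillary electrophoresis. Activity fitted in both directions relative to DMSO.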

For experiment [18], the target named is Myc proto-oncogene protein (Homo sapiens) (UniProt P01106). Put plainly: ATG_Myc_CIS: Attagene CIS-FACTORIAL HepG2 Assay for human Myelocytomatosis (Myc) Proto-Oncogene Transcription Factor (AID 2282990). To be noted: HepG2, Attagene cis-reporter transcription factor activity; actives raise or lower the signal. Put shortly: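 Read-out: fluorescent reporter mRNA fragments resolved by capillary electrophoresis after RT-PCR. Human HepG2 liver cells carried transfected cis-element reporter units and were dosed for 24 h. Gain or loss of signal fitted relative to DMSO baseline.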

The nature of experiment [19]: ATG_Oct_MLP_CIS: Attagene CIS-FACTORIAL HepG2 Assay for human Octamer-Binding Transcription Factor (Oct) (AID 2282993). To be noted: HepG2 Attagene cis-factorial Oct reporter, mRNA; actives raise or lower the signal. Put shortly: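 Using HepG2 cells bearing transfected cis-reporter constructs, mRNA induction was read after 24 h by fluorescent RT-PCR and capillary electrophoresis, with DMSO defining baseline for gain- or loss-of-signal fits.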

Sequence of Paired box protein Pax-6 (Homo sapiens) (P26367 whole entry, looked up): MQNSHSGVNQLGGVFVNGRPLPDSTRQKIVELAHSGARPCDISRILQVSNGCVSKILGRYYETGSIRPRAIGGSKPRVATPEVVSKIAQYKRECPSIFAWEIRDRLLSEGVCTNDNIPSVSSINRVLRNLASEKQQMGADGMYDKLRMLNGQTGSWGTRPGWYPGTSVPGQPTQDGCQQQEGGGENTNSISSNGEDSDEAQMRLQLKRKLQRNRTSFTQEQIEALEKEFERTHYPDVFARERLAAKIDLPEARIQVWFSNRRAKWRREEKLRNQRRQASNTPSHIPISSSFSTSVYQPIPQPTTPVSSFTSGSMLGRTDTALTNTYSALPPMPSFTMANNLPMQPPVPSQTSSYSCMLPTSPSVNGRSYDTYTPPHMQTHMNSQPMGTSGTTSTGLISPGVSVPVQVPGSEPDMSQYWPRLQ
Sequence of Myc proto-oncogene protein (Homo sapiens) (P01106 whole entry, looked up, the tested form may be a part): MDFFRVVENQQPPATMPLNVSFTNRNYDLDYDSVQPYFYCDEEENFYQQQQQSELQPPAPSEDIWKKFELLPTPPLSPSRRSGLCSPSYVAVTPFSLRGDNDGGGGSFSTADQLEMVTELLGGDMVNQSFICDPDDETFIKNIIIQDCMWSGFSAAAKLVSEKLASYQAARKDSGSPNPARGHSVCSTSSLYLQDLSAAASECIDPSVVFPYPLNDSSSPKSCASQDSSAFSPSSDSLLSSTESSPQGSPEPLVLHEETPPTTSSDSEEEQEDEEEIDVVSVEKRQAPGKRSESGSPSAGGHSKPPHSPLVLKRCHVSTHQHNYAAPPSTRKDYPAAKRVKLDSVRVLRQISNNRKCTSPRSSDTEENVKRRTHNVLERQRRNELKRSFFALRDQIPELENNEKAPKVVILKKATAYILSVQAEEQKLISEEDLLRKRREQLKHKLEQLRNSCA
Sequence of Signal transducer and activator of transcription 3 (Homo sapiens) (P40763 whole entry, looked up, the tested form may be a part): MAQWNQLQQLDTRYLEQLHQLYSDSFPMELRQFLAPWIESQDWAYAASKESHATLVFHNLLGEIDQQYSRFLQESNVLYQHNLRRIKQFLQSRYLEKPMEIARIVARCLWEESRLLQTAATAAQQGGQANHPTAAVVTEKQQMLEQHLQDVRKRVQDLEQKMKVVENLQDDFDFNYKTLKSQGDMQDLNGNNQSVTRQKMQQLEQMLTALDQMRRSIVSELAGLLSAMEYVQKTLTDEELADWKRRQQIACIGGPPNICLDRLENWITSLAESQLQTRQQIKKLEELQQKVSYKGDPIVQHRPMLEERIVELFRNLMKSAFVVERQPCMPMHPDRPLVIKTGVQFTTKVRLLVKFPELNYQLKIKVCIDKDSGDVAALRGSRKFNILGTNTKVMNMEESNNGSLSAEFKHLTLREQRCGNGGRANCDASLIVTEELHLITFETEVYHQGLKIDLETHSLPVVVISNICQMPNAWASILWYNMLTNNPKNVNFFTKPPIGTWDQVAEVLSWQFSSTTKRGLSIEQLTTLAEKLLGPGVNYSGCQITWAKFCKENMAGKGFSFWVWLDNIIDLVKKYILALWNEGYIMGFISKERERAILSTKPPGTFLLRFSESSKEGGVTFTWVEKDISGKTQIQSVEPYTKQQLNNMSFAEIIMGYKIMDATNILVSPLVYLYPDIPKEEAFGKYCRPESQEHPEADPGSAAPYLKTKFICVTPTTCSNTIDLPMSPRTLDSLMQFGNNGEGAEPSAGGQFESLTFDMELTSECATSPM
Sequence of Transcriptional activator Myb (Homo sapiens) (P10242 whole entry, looked up): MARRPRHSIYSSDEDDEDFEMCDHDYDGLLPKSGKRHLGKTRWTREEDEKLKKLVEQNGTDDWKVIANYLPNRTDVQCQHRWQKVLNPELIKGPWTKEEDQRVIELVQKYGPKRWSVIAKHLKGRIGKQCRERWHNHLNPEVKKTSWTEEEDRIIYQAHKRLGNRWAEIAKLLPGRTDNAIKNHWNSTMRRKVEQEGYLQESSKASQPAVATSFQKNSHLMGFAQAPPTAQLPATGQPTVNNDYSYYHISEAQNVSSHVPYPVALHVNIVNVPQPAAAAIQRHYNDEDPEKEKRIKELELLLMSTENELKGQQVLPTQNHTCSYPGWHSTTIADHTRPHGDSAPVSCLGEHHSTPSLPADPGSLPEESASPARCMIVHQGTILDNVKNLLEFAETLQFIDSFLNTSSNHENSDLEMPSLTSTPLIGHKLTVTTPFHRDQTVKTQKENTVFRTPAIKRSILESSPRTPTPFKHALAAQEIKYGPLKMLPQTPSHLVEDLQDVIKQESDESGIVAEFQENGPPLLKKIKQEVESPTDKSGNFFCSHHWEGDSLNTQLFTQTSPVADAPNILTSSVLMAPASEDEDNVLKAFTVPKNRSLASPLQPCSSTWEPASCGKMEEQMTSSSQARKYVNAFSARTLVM
Sequence of Transcription factor Sp1 (Homo sapiens) (P08047 whole entry, looked up): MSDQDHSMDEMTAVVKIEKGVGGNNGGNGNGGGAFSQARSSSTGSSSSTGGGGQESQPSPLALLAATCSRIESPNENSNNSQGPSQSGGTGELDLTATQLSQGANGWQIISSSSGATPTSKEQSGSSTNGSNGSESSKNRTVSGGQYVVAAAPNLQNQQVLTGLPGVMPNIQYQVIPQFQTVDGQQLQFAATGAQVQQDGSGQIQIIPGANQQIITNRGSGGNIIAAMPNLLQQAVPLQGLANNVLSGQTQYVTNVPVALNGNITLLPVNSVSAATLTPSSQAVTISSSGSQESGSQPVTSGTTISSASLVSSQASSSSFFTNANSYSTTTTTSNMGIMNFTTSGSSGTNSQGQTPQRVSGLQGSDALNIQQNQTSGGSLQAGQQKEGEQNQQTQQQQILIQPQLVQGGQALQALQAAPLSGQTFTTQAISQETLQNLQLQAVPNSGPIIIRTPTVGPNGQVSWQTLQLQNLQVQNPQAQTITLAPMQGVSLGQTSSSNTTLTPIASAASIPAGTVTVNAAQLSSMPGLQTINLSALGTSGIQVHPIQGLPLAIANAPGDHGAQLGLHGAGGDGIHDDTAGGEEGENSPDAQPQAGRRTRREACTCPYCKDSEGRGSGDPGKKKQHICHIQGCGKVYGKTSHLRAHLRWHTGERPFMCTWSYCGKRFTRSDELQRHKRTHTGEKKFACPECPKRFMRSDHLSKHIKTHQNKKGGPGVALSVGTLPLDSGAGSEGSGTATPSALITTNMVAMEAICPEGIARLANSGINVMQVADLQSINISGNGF

Take `CCC[Si](OC(C)=O)(OC(C)=O)OC(C)=O`: in the experiment with CD40, CD40 (gene 958), the result was inactive.
Consider `COc1cc(CNC(=O)CCCC/C=C/C(C)C)ccc1O`, for which, in the experiment with CD40, CD40 (gene 958), the AC50 (in general, the concentration at which the activity in the assay is half-maximal) was 20 µM (active) and the outcome was inactive.
On to `CN(C)N=Nc1ccccc1`, for which the outcome in [1], in experiment [2], in [3], in experiment [4], in experiment [5] and in [6] was inactive. Also, the result in experiment [7], in experiment [8], in experiment [10], in experiment [11], in experiment [12] and in [13] was inactive. Moreover, the compound was classed as inactive in experiment [14], in experiment [15], in experiment [16], in experiment [17], in experiment [18] and in experiment [19]. Also, in experiment [9], the AC50 was 48.3 µM (active).
On to `COc1ccc2ccccc2c1`, for which the result in experiment [1], in experiment [2], in experiment [3], in experiment [4], in experiment [5] and in experiment [6] was inactive. Further, the result in experiment [7], in [8], in experiment [9], in experiment [10], in [11] and in experiment [12] was inactive. For the same compound, the call in experiment [13], in experiment [14], in [15], in [16], in experiment [17] and in experiment [18] was inactive. Further, the compound was classed as inactive in experiment [19].
As for `CCO[Si](CCCN)(OCC)OCC`, the compound was classed as inactive in [1], in experiment [2], in experiment [3], in experiment [4], in experiment [5] and in experiment [6]. The outcome in experiment [7], in [8], in [10], in experiment [11], in experiment [12] and in [13] was inactive. The compound was classed as inactive in experiment [14], in experiment [15], in experiment [16], in experiment [17], in experiment [18] and in experiment [19]. Moreover, the AC50 in experiment [9] was 100 µM (active).
On to `CCCc1c(OCCCCc2nn[nH]n2)ccc(C(C)=O)c1O`, for which the compound was classed as inactive in experiment [1], in [2], in [3], in [4], in [5] and in experiment [6]. In addition, the compound was called inactive in experiment [7], in experiment [8], in experiment [10], in experiment [11], in experiment [13] and in [14]. Also, the call in experiment [15], in experiment [16], in experiment [17], in experiment [18] and in [19] was inactive. Further, the values for the AC50 in experiment [9] and in experiment [12] were 27.4 µM (active) and 37.4 µM (active), respectively.
